NOMO-1 viab: STK33 inhibitor candidate reducing NOMO-1 cell viability | NOMO-1 AML viability, CellTiter-Glo luminescence, 72 h | inhibition, % (no concentration beside the values) | 37,000 tested, 7.5% active | AID 2330; in the data active means inhibition above about 80%
PD-1 reverse act: reversal of PD-1 mediated T-cell inhibition; 29,000 tested, under 10 active; AID 2316; activation, % (no concentration beside the values); primary human CD4 T cells, PD-L1 beads, CellTiter-Glo 96 h; call rule not given here
Hedgehog inh: Sonic Hedgehog pathway inhibition. Shh-LIGHT2 Gli-luciferase reporter, 30 h. 22,000 tested, 2.1% active. inhibition, % (no concentration beside the values);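 active means mean inhibition across valid replicates above about 65%, limit read from the data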;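 further: pathway switched on by Shh-conditioned medium diluted 1 in 25 in low serum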
MITF inh: blocks MITF activity | 37,000 tested, 0.28% active | inhibition, % (no concentration beside the values) | TRPM1 promoter luciferase, luminescence, 24 h; in the data active means inhibition above about 85%;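 further: human melanocyte line stably carrying TRPM1 promoter luciferase reporter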
A number is an active result; – = inactive; · = no result given. Compounds with a hit are over-represented: about 8.1% of the library has one in this group of screens.

SMILES	NOMO-1 viab	PD-1 reverse act	Hedgehog inh	MITF inh
CCc1cccc(CC)c1N(COC)C(=O)CCl	–	·	–	–
CCOC(=O)C1=NN(c2ccc(C)cc2)C2c3cccc4cccc(c34)C12 (stereo not drawn)	–	–	·	–
O=C1NC(=O)C(CCc2ccncc2)(CCc2ccncc2)C(=O)N1c1ccccc1F	–	–	·	–
O=C1CC=C2C3CC4N(CCC45c4ccccc4N1C25)C/C3=C/CO (stereo not drawn)	–	–	–	–
CCOCN(C(=O)CCl)c1c(C)cccc1CC	108.9	·	79.9	99.1
COC(=O)c1ccc(OP2(=O)COc3ccccc3OC2)cc1	–	–	–	–
CO[C@H]1[C@H](O)[C@@H](O[C@H]2CC[C@]3(C=O)C4CC[C@]5(C)[C@@H](C6=CC(=O)OC6)CC[C@]5(O)C4CC[C@@H]3C2)O[C@@H](C)[C@@H]1O (stereo partly drawn)	112.2	·	–	–
O=c1c2ccccc2[nH]c(=S)n1-c1cc(C(F)(F)F)cc(C(F)(F)F)c1	–	–	–	–
CO[C@H]1[C@H](O)[C@H](O[C@H]2CC[C@]3(C)C4CC[C@]5(C)[C@H](C6=CC(=O)OC6)CC[C@]5(O)C4CC[C@@H]3C2)O[C@@H](C)[C@@H]1O[C@@H]1O[C@H](CO[C@@H]2O[C@H](CO)[C@@H](O)[C@H](O)[C@H]2O)[C@@H](O)[C@H](O)[C@H]1O (stereo partly drawn)	119.4	–	–	–
CCCN1CCc2cc(O)cc3c2[C@H]1Cc1ccc(O)c(O)c1-3	109.1	·	–	–
CC(=O)O[C@@H](c1nc2ccccc2c(=O)n1[C@@H]1C[C@@]2(OC1=O)c1ccccc1N1C(=O)[C@H](C)N(O)[C@@H]12)C(C)C	84	–	–	–
Cc1cc(OCC(=O)N(C)C)c2c3c(c(=O)oc2c1)CCCC3	–	–	·	–
CC(=O)O[C@H]1C[C@H](O[C@H]2[C@@H](O)C[C@H](O[C@H]3[C@@H](O)C[C@H](O[C@H]4CC[C@@]5(C)C(CCC6C5C[C@@H](O)[C@]5(C)[C@@H](C7=CC(=O)OC7)CC[C@]65O)C4)O[C@@H]3C)O[C@@H]2C)O[C@H](C)[C@H]1O[C@@H]1O[C@H](CO)[C@@H](O)[C@H](O)[C@H]1O (stereo partly drawn)	107.0	·	–	–
C/C=C\C(C)=C\[C@H](C)C(=O)C[C@H](O)CC1CC(=O)NC(=O)C1	–	–	–	–
CO[C@@H]1[C@H](O)[C@@H](O[C@@H]2C[C@H]3CC[C@@H]4C(CC[C@]5(C)[C@@H](C6=CC(=O)OC6)CC[C@]45O)[C@@]3(C)[C@H](O)C2)O[C@H](C)[C@@H]1O[C@@H]1O[C@H](CO)[C@@H](O)[C@H](O)[C@H]1O (stereo partly drawn)	119.9	–	–	–
